From PubChem BioAssay (EPA / NIEHS)
Inconclusive results are not listed. The source made the active and inactive calls. The calls were made as follows: active = hit-call score of the fitted dose curve at least 0.9, where 1 is the maximum; inconclusive = response in the unintended direction; inactive = score below 0.9.

Experiments:
[1] = target: AR (gene 367) (UniProt P10275); assay: ACEA_AR_antagonist_80hr: ACEA Biosciences xCELLigence Real-Time Cell Analysis on Androgen Receptor Antagonism for Proliferation (AID 2283787);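 also: 22Rv1 human prostate cancer cells with growth followed by electrical impedance; hits lower the impedance growth signal relative to DMSO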
AR (gene 367), sequence (P10275 whole entry, looked up): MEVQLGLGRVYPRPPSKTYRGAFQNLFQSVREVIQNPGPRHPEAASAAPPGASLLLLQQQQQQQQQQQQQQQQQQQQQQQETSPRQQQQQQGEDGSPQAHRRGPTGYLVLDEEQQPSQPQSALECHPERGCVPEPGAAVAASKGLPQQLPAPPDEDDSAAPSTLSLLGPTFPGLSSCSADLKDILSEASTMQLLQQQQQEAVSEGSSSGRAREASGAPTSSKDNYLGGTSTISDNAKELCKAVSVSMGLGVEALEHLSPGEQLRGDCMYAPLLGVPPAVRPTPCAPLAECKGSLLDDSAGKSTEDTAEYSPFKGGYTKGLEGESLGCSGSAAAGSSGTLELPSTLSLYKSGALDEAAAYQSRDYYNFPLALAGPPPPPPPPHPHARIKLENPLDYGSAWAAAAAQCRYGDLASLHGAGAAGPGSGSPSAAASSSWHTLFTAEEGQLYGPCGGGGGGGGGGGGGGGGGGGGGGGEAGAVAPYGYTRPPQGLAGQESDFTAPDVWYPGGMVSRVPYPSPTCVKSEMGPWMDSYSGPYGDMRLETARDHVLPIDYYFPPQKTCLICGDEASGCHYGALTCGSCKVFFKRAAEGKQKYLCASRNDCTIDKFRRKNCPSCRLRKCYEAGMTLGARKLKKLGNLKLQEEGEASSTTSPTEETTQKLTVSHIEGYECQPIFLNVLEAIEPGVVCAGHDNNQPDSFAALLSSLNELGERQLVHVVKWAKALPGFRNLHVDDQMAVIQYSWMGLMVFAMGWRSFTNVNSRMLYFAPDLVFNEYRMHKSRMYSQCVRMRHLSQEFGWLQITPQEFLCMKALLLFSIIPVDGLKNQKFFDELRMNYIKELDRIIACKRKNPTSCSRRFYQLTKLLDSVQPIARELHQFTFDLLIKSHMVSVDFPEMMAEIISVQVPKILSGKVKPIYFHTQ
Method in brief: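 Measures real-time proliferation of 22Rv1 prostate cancer cells by electrode impedance at 80 hours after dosing. Test articles ran at eight concentrations (1:4 steps, top 100 uM final) in biological duplicate.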

[2] = ATG_M_06_XSP1: Attagene TRANS-FACTORIAL Multi-Species (XSP1) HepG2 Assay for M06 Transcription Factor (Internal Marker) (AID 2283790)
Method in brief: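 This background-control readout tracks M06 reporter mRNA, measured by RT-PCR and capillary electrophoresis. HepG2 cells transiently carrying the GAL4-UAS reporter panel were dosed for 24 h with 3 nM 6-alpha-fluorotestosterone added for partial AR stimulation; increases were scored relative to DMSO.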

[3] = ATG_M_61_XSP1: Attagene TRANS-FACTORIAL Multi-Species (XSP1) HepG2 Assay for M61 Transcription Factor (Internal Marker) (AID 2283797)
Method in brief: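 Background-control readout: reporter transcripts measured by RT-PCR and capillary electrophoresis 24 h after dosing transiently transfected HepG2 multi-reporter cells, with 3 nM 6-alpha-fluorotestosterone present. Fitted in the positive direction relative to DMSO.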

[4] = target: frog Thyroid hormone Receptor alpha (TRa), thra-a (gene 397942) (UniProt P15204); assay: ATG_frTRa_XSP1: Attagene TRANS-FACTORIAL Multi-Species (XSP1) HepG2 Assay for frog Thyroid hormone Receptor alpha (TRa) (AID 2283804)
frog Thyroid hormone Receptor alpha (TRa), thra-a (gene 397942), sequence (P15204 whole entry, looked up): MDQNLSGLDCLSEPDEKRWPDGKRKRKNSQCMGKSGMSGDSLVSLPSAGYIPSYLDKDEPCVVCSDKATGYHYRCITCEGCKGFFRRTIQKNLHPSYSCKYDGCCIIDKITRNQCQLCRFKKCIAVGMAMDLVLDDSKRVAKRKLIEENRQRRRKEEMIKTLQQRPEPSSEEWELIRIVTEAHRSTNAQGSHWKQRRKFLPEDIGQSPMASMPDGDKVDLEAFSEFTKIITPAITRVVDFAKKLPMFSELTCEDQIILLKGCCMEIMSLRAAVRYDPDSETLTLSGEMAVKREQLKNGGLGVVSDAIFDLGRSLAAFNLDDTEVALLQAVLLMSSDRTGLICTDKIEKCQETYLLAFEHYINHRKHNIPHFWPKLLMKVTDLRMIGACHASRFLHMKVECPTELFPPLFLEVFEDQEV
Method: (§1) ATG_XSP1_multi-species_TRANS is a cell-based, multiplexed assay created by modifying the existing Attagene TRANS-FACTORIAL system to include a panel of nuclear receptors from some or all the following species: human (Homo sapiens), mouse (Mus musculus), frog (Xenopus laevis), zebrafish (Danio rerio), chicken (Gallus gallus), and turtle (Chrysemys picta). The ECOTOX-FACTORIAL format uses HepG2, a human liver cell line, with measurements taken at 24 hours after chemical dosing in a 24-well plate. Xsp1 included 3 nM 6-alpha-fluorotestosterone to partially stimulate the androgen receptor.ATG_frTRa_XSP1 is one of 29 assay components measured or calculated from the ATG_XSP1_multi-species_TRANS assay. It is designed to make measurements of mRNA induction, a form of inducible reporter, as detected with fluorescence intensity signals by Reverse transcription polymerase chain reaction (RT-PCR) and Capillary electrophoresis technology.The assay endpoint ATG_frTRa_XSP1 was analyzed in the positive analysis fitting direction relative to DMSO as the negative control and baseline of activity. […] Furthermore, this assay endpoint can be referred to as a primary readout, because this assay has produced multiple assay endpoints where this one serves a reporter gene function. […]

[5] = target: human Thyroid hormone Receptor alpha (TRa), THRA (gene 7067) (UniProt P10827); assay: ATG_hTRa_XSP1: Attagene TRANS-FACTORIAL Multi-Species (XSP1) HepG2 Assay for human Thyroid hormone Receptor alpha (TRa) (AID 2283805)
human Thyroid hormone Receptor alpha (TRa), THRA (gene 7067), sequence (P10827 whole entry, looked up): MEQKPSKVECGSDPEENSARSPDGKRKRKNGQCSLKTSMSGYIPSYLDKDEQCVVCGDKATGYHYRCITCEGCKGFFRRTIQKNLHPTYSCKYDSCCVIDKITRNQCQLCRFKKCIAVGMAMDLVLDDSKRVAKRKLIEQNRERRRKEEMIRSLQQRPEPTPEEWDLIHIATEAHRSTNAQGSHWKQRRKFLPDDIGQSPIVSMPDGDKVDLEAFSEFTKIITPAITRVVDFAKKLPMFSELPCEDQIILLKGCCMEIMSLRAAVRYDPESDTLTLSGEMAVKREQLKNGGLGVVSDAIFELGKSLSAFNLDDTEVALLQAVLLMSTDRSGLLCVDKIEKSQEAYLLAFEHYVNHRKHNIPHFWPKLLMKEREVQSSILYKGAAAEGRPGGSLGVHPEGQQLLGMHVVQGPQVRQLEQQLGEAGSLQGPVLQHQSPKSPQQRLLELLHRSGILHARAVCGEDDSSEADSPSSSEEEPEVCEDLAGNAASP
Method: as §1, with “receptor.ATG_hTRa_XSP1” for “receptor.ATG_frTRa_XSP1”, “ATG_hTRa_XSP1” for “ATG_frTRa_XSP1”

[6] = target: GAL4 Transcription Factor (Internal Marker), GAL4 (gene 855828) (UniProt P04386); assay: ATG_GAL4_XSP1: Attagene TRANS-FACTORIAL Multi-Species (XSP1) HepG2 Assay for GAL4 Transcription Factor (Internal Marker) (AID 2283789)
GAL4 Transcription Factor (Internal Marker), GAL4 (gene 855828), sequence (P04386 whole entry, looked up, the tested form may be a part): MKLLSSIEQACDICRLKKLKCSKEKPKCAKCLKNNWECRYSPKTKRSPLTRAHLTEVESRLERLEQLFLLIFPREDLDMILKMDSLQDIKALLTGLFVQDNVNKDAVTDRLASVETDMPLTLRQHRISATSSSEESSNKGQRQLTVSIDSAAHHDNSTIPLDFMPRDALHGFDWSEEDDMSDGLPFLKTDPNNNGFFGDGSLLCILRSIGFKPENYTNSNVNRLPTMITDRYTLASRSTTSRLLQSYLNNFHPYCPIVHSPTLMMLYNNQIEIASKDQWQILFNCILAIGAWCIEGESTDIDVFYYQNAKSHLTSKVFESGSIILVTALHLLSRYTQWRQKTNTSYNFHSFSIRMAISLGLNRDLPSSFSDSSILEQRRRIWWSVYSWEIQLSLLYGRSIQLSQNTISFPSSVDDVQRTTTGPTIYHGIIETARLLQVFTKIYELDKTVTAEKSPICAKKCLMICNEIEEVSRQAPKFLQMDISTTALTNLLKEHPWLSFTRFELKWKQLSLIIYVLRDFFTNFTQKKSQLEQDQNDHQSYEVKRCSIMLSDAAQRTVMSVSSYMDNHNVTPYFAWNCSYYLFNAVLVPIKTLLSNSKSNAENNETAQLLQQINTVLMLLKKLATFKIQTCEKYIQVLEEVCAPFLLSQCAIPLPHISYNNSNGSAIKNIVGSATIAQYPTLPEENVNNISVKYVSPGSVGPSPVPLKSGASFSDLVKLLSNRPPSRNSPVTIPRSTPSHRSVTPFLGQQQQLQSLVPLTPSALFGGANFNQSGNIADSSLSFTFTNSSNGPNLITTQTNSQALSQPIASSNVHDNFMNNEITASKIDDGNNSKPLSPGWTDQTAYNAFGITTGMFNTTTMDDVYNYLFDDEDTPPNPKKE
Method in brief: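 This background-control endpoint measures GAL4-driven reporter mRNA via RT-PCR and capillary electrophoresis of labelled fragments. Transiently transfected HepG2 cells were treated 24 h, with 3 nM 6-alpha-fluorotestosterone included, and gain-of-signal was fitted against DMSO.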

[7] = ATG_M_19_XSP1: Attagene TRANS-FACTORIAL Multi-Species (XSP1) HepG2 Assay for M19 Transcription Factor (Internal Marker) (AID 2283798)
Method in brief: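 Readout is reporter mRNA induction quantified via RT-PCR, 6-FAM labeling, HpaI digestion and capillary electrophoresis, fitted in the positive direction versus DMSO baseline. Transfected HepG2 cells exposed 24 h, medium including 3 nM 6-alpha-fluorotestosterone.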

[8] = ATG_M_32_XSP1: Attagene TRANS-FACTORIAL Multi-Species (XSP1) HepG2 Assay for M32 Transcription Factor (Internal Marker) (AID 2283799)
Method in brief: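 Reporter transcripts from the M32 internal-control unit measured by RT-PCR, FAM labelling, HpaI digestion and capillary electrophoresis after 24 h compound exposure of transfected HepG2, 3 nM 6-alpha-fluorotestosterone included; DMSO baseline, positive-direction fit.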

[9] = target: mouse Peroxisome Proliferator-activated Receptor gamma (PPARg), Pparg (gene 19016) (UniProt P37238); assay: ATG_mPPARg_XSP1: Attagene TRANS-FACTORIAL Multi-Species (XSP1) HepG2 Assay for mouse Peroxisome Proliferator-activated Receptor gamma (PPARg) (AID 2283802)
mouse Peroxisome Proliferator-activated Receptor gamma (PPARg), Pparg (gene 19016), sequence (P37238 whole entry, looked up): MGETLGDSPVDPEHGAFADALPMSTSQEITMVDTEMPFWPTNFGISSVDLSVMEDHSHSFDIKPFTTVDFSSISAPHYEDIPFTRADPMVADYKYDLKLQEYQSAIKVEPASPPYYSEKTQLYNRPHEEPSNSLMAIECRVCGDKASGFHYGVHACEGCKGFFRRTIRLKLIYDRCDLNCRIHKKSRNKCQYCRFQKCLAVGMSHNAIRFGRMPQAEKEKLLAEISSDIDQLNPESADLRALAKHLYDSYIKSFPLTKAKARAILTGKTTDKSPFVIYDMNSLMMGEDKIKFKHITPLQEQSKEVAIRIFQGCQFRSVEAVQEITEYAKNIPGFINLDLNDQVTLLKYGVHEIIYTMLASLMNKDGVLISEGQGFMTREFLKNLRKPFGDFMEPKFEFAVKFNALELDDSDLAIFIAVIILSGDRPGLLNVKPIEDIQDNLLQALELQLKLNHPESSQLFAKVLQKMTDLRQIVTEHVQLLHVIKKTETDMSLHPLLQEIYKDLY
Method: as §1, with “receptor.ATG_mPPARg_XSP1” for “receptor.ATG_frTRa_XSP1”, “ATG_mPPARg_XSP1” for “ATG_frTRa_XSP1”

[10] = target: Nuclear receptor subfamily 1 group I member 2 (Mus musculus) (UniProt O54915); assay: ATG_mPXR_XSP1: Attagene TRANS-FACTORIAL Multi-Species (XSP1) HepG2 Assay for mouse Pregnane X Receptor (PXR) (AID 2283803)
Nuclear receptor subfamily 1 group I member 2 (Mus musculus), sequence (O54915 whole entry, looked up, the tested form may be a part): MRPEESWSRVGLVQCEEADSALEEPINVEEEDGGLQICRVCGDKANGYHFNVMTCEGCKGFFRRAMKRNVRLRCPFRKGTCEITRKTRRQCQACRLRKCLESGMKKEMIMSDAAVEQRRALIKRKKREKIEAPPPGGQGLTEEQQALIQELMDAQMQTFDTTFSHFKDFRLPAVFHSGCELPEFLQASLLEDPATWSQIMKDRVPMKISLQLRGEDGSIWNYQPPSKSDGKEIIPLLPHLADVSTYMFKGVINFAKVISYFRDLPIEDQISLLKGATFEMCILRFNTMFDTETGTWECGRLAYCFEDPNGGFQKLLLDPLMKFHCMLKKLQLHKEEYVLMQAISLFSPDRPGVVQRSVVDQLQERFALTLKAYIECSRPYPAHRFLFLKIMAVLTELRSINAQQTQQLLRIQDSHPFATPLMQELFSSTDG
Method in brief: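 Transiently transfected HepG2 cells expressing a receptor-Gal4 chimera drive a GAL4-UAS reporter; 3 nM 6-alpha-fluorotestosterone included. Reporter mRNA read 24 h post-dose by RT-PCR and capillary electrophoresis; gain of signal relative to DMSO.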

C[C@]12CC[C@H]3C(=CCc4cc(O)ccc43)[C@@H]1CCC2=O
AC50 [1]: 687 nM (active)
outcome [2]: inactive
outcome [3]: inactive
outcome [4]: inactive
outcome [5]: inactive

CCN=C1C=CC(=C(c2ccc(N(CC)CC)cc2)c2ccc(N(CC)CC)cc2)c2ccccc21
AC50 [1]: 131 nM (active)

CCCCCCCCCc1ccc(OCCO)cc1
AC50 [1]: 16600 nM (active)

CCCCCCCCCCCCCC[P+](CCCC)(CCCC)CCCC
AC50 [1]: 43.6 nM (active)

O=C(c1ccccc1)c1ccc(O)cc1O
outcome [6]: inactive
outcome [2]: inactive
outcome [3]: inactive
outcome [7]: inactive
outcome [8]: inactive
outcome [9]: inactive
outcome [10]: inactive
outcome [5]: inactive

CCCCCCCCCCCCC[N+](C)(C)Cc1ccccc1
AC50 [1]: 4670 nM (active)

CCCCCCCC/C=C\CCCCCCCC(=O)OCC(O)CO (stereo unspecified)
outcome [1]: inactive

O=C1C=CC(=O)N1c1ccccc1
outcome [1]: inactive

CCN=c1cc2oc3cc(NCC)c(C)cc3c(-c3ccccc3C(=O)OCC)c-2cc1C
AC50 [1]: 43.6 nM (active)

F[Si-2](F)(F)(F)(F)F
outcome [1]: inactive
